Data: PubChem BioAssay (NCATS)
Records with an inconclusive call do not appear. Activity calls are given as the source filed them. Calls follow the shape of the dose curve; as a rule, active = well fitted inhibition curve with a large enough effect; inconclusive = small, poorly fitted or top-dose-only effect; inactive = no such curve, though single readings can be large or run the other way.

Experiment: Primary qHTS for inhibitors of La Crosse Virus (LACV) - induced cell death in SH-SY5Y cells (AID 1508616);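 also: top concentration of the series differs between compounds; higher means more rescue of cells from virus-induced death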
Details: SH-SY5Y LACV cytopathicity rescue, ATP luminescence, 6 d; series mostly up to 4.29 µM
Source text: Assay Provider: Karin Peterson Ph.D.
National Institute of Allergy and Infection Diseases, National Institute of Health
La Crosse Virus (LACV) is a California serogroup mosquito-borne arbovirus, family Peribunyaviridae, which is an endemic pathogen in North America and can induce a rare, life-threatening neurological disease in children. LACV was first isolated in the early 1960s, from a summer "rural encephalitis" case in La Crosse, Wisconsin, USA. Since then, LACV encephalitis cases have been found in more than twenty states, with most cases in the Mississippi and Ohio River basins. The life cycle of LACV is maintained between the vector, the eastern tree-hole mosquito Aedes triseriatus, and vertebrate hosts including eastern gray squirrels (Sciurus carolinensis) and chipmunks (Tamiasstriatus grinseus). […] Most LACV infections in humans are asymptomatic or induce mild clinical symptoms of fever, headache, lethargy and vomiting. However, in some cases LACV can cause severe neuroinvasive disease, including encephalitis, meningitis, and meningoencephalitis, requiring hospitalization. To date, there is neither a licensed vaccine nor a Food and Drug Administration (FDA) approved antiviral therapy available to prevent or treat LACV encephalitis. The primary treatment for viral encephalitis is palliative care due to the lack of therapeutics. In the current study, we conducted a screen of 4,096 FDA approved and bioactive small molecules against LACV, by screening for rescue of LACV-induced cell death in SH-SY5Y cells.
LACV-induced cytopathicity assay
SEQUENCE No. (1,2, 3, etc.); […] (e.g., Cells, Incubation, Reagent, etc.); VALUE and DESCRIPTION.
1. Reagent; 2 uL; Cell solution.
3. Compounds; 23nL; Compound library
4. Reagent; 12 uL; LACV virus
6. Reagent; 24 uL; ATPLite (PerkinElmer)
7. Time; 5 min; Room temperature
8. Detection; Luminescence; View
NOTES (numbers refer to sequence above)
1. Seed 6000 SH-SY5Y cells (ATCC CRL-2266) in 2 microL/well media (DMEM/F12 10% FBS, 1x L-Glutamine, 1x Pyruvate, 1x NEAA, 1x Pen/Strep) in 384-well assay plates (tissue culture treated, white, solid bottom).
2. Incubate at 37 degrees C with 5% CO2 for 24 hr.
3. Dispense 23 nL/well compounds in DMSO via pin transfer.
4. Dispense 12 microL/well of LACV (LACV/human/1978) in media at 0.01 MOI.
5. Incubate at for 6 days at 37C 5% CO2
6. Dispense 24 microL/well of ATPLite 1step Luminescence assay system (PerkinElmer).
7. Incubate for 5 min at room temperature.
8. Read luminescence signal (Viewlux plate reader, PerkinElmer). Data was normalized with DMSO control wells containing LACV as 0%, and DMSO control wells without virus as 100%.

SMILES	outcome
COc1ccc2c(c1)CCCC2=O	inactive
CCS(=O)(=O)c1ccc(OC)c(C(=O)OC)c1	inactive
Cc1cccc(C)c1NC(=O)c1cc(S(N)(=O)=O)c(Cl)cc1O	inactive
CCCCCCOC(=O)NC(=N)c1ccc(NCc2nc3cc(C(=O)N(CCC(=O)OCC)c4ccccn4)ccc3n2C)cc1	inactive
Cc1c(F)cc2c(=O)c(C(=O)O)cn3c2c1CCC3C (stereo not given)	inactive
CC(=O)N(c1onc(C)c1C)S(=O)(=O)c1ccc(N)cc1	inactive
CCOc1ccccc1OCC1CNCCO1 (stereo not given)	inactive
CC(C)OC(=O)c1cc2c(OCC(O)CNC(C)(C)C)cccc2[nH]1 (stereo not given)	inactive
C/C(=C(/OCCOc1ccc(Cl)cc1)c1ccc(Cl)cc1Cl)n1ccnc1	inactive
CC(C)NC(=O)c1ccc(C=O)cc1	inactive
Cn1cnc2c(NCc3ccccc3)nc(NCCO)nc21	inactive
CCc1cc2cc(OC)c(OC)cc2c(Cc2ccccc2)n1	inactive
CC(=O)N(CC(=O)N(C)C)c1ccccc1	inactive
O=C(CCCCC(=O)Nc1c(I)cc(I)c(C(=O)O)c1I)Nc1c(I)cc(I)c(C(=O)O)c1I	inactive
CC(=O)OCC[N+](C)(C)C	inactive
Nc1c[n+](N2CCOCC2)no1	inactive
COC(=O)C1=C(C)NC(C)=C(C(=O)OCCc2ccc(N3CCN(C(c4ccccc4)c4ccccc4)CC3)cc2)C1c1cccc([N+](=O)[O-])c1 (stereo not given)	inactive
CC(Oc1c(Cl)cccc1Cl)C1=NCCN1 (stereo not given)	inactive
O=C(O)C(=O)Nc1cccc(-c2nn[nH]n2)c1	inactive
CC(C)C(=O)Nc1cccc(C(F)(F)F)c1	inactive

SMILES	outcome
CC(NN)c1ccccc1 (stereo not given)	inactive
C[C@@H]1C[C@H]2[C@@H]3CCC4=CC(=O)C=C[C@]4(C)[C@@]3(F)[C@@H](O)C[C@]2(C)[C@@]1(O)C(=O)COC(=O)c1ccncc1	inactive
CC(=O)O[C@@H]1CC2C3CCc4cc(OC(=O)c5ccccc5)ccc4C3CCC2(C)[C@H]1OC(C)=O (stereo not given in full)	inactive
COc1ccc2cc(C=O)ccc2c1	inactive
C/C(=N/NC(=O)c1ccncc1)C(=O)O	inactive
O=C(O)Cn1c(=O)n(Cc2ccc(Br)cc2F)c(=O)c2ccc(Cl)cc21	inactive
N#CC1(c2ccc(F)cc2)CCC(=O)CC1	inactive
O=C(OCC(COC(=O)c1cccnc1)(COC(=O)c1cccnc1)COC(=O)c1cccnc1)c1cccnc1	inactive
Cc1cc(C(C)(C)C)c(O)c(C(C)(C)C)c1	inactive
Nc1ncnc2c1ncn2Cc1c(F)cccc1Cl	inactive
CC(=O)N1CCN(c2ccc(O)cc2)CC1	inactive
CCOC(=O)C1=C(C)NC(C)=C(C(=O)OCC)C1c1ccccc1/C=C/C(=O)OC(C)(C)C	inactive
Cc1[nH]cnc1-c1ccc(Cl)cc1	inactive
Cc1ccc(C(=O)C(=O)O)cc1C	inactive
CCCCCCCCCCCCCC[N+](C)(C)C	inactive
O=C(O)c1ccccc1Nc1cc(Cl)ccc1C(=O)O	inactive
C[C@@H]1CCC[C@H](C)N1CCCC(O)(c1ccccc1)c1ccccn1 (stereo not given in full)	inactive
CN(C)c1cc2c(Nc3ccc4c(cnn4Cc4ccccc4)c3)ncnc2cn1	inactive
Nc1ccc2cc3ccc(N)cc3nc2c1	inactive
O=C1Cc2cc(Cl)ccc2N1	inactive
